Data on four molecules can be found in PubChem BioAssay (NCATS).

Records with an inconclusive call do not appear. Activity calls are given as the source filed them. Unless noted, calls come from the whole dose curve; as a rule, active = well fitted curve in the direction sought with a large enough effect; inconclusive = small, poorly fitted or top-dose-only effect, or another doubt; inactive = no such curve, though single readings can be large; an effect the other way counts as inactive or inconclusive.

Assay [1] deals with Zika virus NS2B-NS3 protease. In words: Primary screen GU AMC qHTS for Zika virus inhibitors (AID 1347154).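 Note: 0% = no-inhibitor control and -100% = no-enzyme control; nearly all actives have a fitted effect of over 70% in size.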 The procedure, abridged: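 Unlinked Zika NS2B hydrophilic domain/NS3 protease domain noncovalent complex (25 nM final) in 10 mM Tris-HCl pH 8.0, 0.01% Tween 20, with AMC peptide substrate. Fluorescence (ex 340, em 450 nm) change over 15 min, room temperature; percent inhibition fitted to 4-parameter Hill equation.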

Assay [2] can be described thus: qHTS to identify inhibitors of the type 1 interferon - major histocompatibility complex class I in skeletal muscle: primary screen against the NCATS Mechanism Interrogation Plate v5.0 (MIPE) Libary (AID 1347411).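 Note: plate controls were vehicle for no effect and reference inhibitor for full effect; nearly all actives have a fitted effect of over 65% in size.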 The method in brief:
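Immortalized human C25cl48 myoblasts with HiBit knocked into endogenous HLA-B*08:01 were stimulated with 4.0 ng/ml IFN-beta and exposed to compounds (11-point 1:3 titration, top 46 uM final) for 24 hrs at 37 C; HiBiT lytic luminescence measured.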

Assay [3] in a line: Primary qHTS for small molecule stabilizers of the endoplasmic reticulum resident proteome: Secreted ER Calcium Modulated Protein (SERCaMP) assay (AID 1508630). Note: % is set by controls: 0 for no effect and ±100 for the full control effect. The procedure, abridged:
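GLuc-SERCaMP-expressing SH-SY5Y cells, pretreated 16 h with compound, are challenged with thapsigargin to empty ER calcium stores; after 4 h, coelenterazine is added directly to the medium and luminescence is imaged.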

Assay [4] in a line: NCATS anti-infectives library activity on HEK293 viability as a counter-qHTS vs the C. elegans viability qHTS (AID 1745854). Note: % is set by controls: 0 for no effect and ±100 for the full control effect. The method in brief:
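HEK293 cells, 1500 per well, exposed 24 hr at 37C in 5% CO2 to compounds in a 1:5 titration, up to 41.7 uM final. Viability read as CellTiter-Glo luminescence after 10 min at room temperature.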

Assay [5] has as its target Glutathione peroxidase 1 (Homo sapiens) (UniProt P07203). The assay is described as follows: Primary qHTS Assay for Inhibitors of Recombinant Selenoprotein Glutathione Peroxidase 1 (GPX1) (AID 1845191). Note: nearly all actives have a fitted effect of over 65% in size. The method in brief: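 Recombinant GPX1 (10 nM final) was preincubated with compound for 30 min at room temperature, then reacted with 1 mM GSH, 0.5 mM CHP, 0.5 mM NADPH and 100 nM glutathione reductase; NADPH fluorescence (340/450 nm) was read at 0 and 15 min.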

The target in assay [6] is Phospholipid hydroperoxide glutathione peroxidase GPX4 (Homo sapiens) (UniProt P36969). The assay is described as follows: Primary qHTS Assay for Inhibitors of Recombinant Selenoprotein Glutathione Peroxidase 4 (GPX4) (AID 1845192). Note: nearly all actives have a fitted effect of over 65% in size. The conditions noted are these: outcome: dose series up to 50 µM unless noted. The method in brief: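 GR-coupled readout: 100 nM GR, 1 mM GSH, 0.5 mM NADPH; NADPH fluorescence (ex 340/em 450 nm) read at t=0 and after 15 min RT. GPX4 200 nM, preincubated 30 min with compound; substrate 0.5 mM CHP.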
Phospholipid hydroperoxide glutathione peroxidase GPX4 (Homo sapiens), sequence (P36969 whole entry, looked up): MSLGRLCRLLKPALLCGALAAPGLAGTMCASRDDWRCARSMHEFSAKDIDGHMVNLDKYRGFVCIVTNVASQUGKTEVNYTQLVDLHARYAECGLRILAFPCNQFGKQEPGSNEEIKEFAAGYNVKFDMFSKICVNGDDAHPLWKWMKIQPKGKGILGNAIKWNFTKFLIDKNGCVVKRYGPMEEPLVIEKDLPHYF

Assay [7] is described as follows: qHTS drug screen for cell cycle checkpoint inhibitors in PARPi-resistant BRCA-mutant ovarian cancer cell lines. (AID 1963452; calls by dose curve). The following applies: PEO1/OlaR viability, CellTiter-Glo luminescence, 96 h, stronger effect = lower value. The procedure, abridged:
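PEO1, PEO4 and PEO1/OlaR ovarian cancer cells, 600 per well, exposed 96 h at 37C to a dilution series. Viability read by CellTiter-Glo luminescence, normalized to DMSO and empty wells; activity summarized as Z-AUC.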

Glutathione peroxidase 1 (Homo sapiens), sequence (P07203 whole entry, looked up): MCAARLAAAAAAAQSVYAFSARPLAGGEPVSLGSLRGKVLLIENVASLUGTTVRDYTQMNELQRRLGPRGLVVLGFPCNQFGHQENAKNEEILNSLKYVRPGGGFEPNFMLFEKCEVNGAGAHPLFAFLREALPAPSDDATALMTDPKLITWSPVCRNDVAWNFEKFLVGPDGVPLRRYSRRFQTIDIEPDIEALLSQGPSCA

On to `CCCC[C@@H](C=O)NC(=O)[C@H](CC(C)C)NC(=O)OCc1ccccc1`, for which the Potency result in assay [1], in assay [2], in assay [3], in assay [5] and in assay [6] was “inactive” each time. Besides, the molecule was called inactive in assay [4]. The Z-AUC in assay [7] is 1.25 (inactive); in assay [7] (measured here: PEO1 parental Z-AUC) it was 0.731; in assay [7] (measured here: PEO4 Z-AUC), 0.856.
Take `CC1(C)Oc2ccc(C#N)cc2[C@@H](OC2=CC(=O)CC2)[C@@H]1O`: the Potency entry in assay [1] is “inactive”.
As to `CCCCCCCCCCCCCCCCOCC(COP(=O)([O-])OCC[N+](C)(C)C)OC` (configuration not stated), the activity change, negative = inhibition in assay [1] was 5.04% [at 6.83 µM] (inactive).
For `C[C@H](CCC(=O)NCC(=O)O)C1CC[C@H]2[C@H]3C(C[C@H](O)[C@]12C)[C@@]1(C)CC[C@@H](O)C[C@H]1C[C@H]3O` (some centres not stated), the Potency result in assay [1] is “inactive”.
